ELG1 DNA repair: qHTS screen for small molecules that inhibit ELG1-dependent DNA repair in human embryonic kidney (HEK293T) cells expressing luciferase-tagged ELG1; HEK293T ELG1-luciferase reporter, luminescence, 16 h; DNA damage induced by 5-fluorouridine; Potency, µM (series often up to 46.1 µM), inactives show top-dose activity change, negative = inhibition, usual class: inhibitors; 330,000 tested, 2.3% active; AID 504467, 2011; further: on the % scale 0 is the no-effect control and ±100 the full control effect; nearly all actives have a fitted effect of over 55% in size
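In this reporter screen, reduction of luminescence relative to DMSO vehicle indicated activity. Compounds and 5-fluorouridine were added together to 2,000 cells per well, incubated for 16 hr at 37 °C, then developed with ONE-Glo.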
ELG1 genotox: qHTS screen for small molecules that induce genotoxicity in human embryonic kidney (HEK293T) cells expressing luciferase-tagged ELG1. HEK293T ELG1-luciferase reporter, luminescence, 16 h. Potency, µM (highest dose often 46 µM), without a hit: at the top dose activity change, positive = activation, hits mostly activators. 330,000 tested, 1.3% active; further: % of control where 0% means no effect; nearly all actives have a fitted effect of over 60% in size
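Reporter readout depends on ELG1 protein level, which increases with genetic stress. After 16 hr compound exposure at 37 °C, luciferase activity was quantified using ONE-Glo.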
NPC1 prom act: qHTS Assay for NPC1 Promoter Activators. Huh7 NPC1 promoter luciferase reporter, 24 h. Potency, µM (series often up to 9.22 µM), inactives show top-dose activation, actives largely listed as activators. 320,000 tested, 2.4% active. AID 485313, 2010; further: % of control where 0% means no effect; nearly all actives have a fitted effect of over 60% in size
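Stable NPC1-promoter luciferase Huh7 line; cpd (DMSO) 24 h, 37 °C, 5% CO2; Amplite luciferase reagent 10 min RT; luminescence readout. qHTS format.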
Rab9 promoter act: qHTS Assay for Rab9 Promoter Activators | AID 485297, 2010 | 320,000 tested, 2.8% active | Potency, µM (series often up to 9.22 µM), for the others: at the highest dose activation, negative = inhibition, most hits filed as activators | Huh7 Rab9 promoter-luciferase reporter, luminescence, 24 h; further: % of control where 0% means no effect; nearly all actives have a fitted effect of over 60% in size
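Cells were plated at 1500 per well in reduced-serum medium with 10% FBS and left 2 h. Compound in DMSO was then added for 24 h at 37 °C. Reporter signal was read by luminescence after 10 min with luciferase detection reagent.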
SMN2 splice enh: qHTS Assay for Enhancers of SMN2 Splice Variant Expression | 210,000 tested, 2.8% active | Potency, µM (highest dose often 46.1 µM), inactives show top-dose activity change, positive = activation, actives largely listed as activators | HEK293 SMN2-luciferase splicing reporter, luminescence, 30-36 h | AID 1458, 2008; further: % of control where 0% means no effect; nearly all actives have a fitted effect of over 55% in size
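qHTS luciferase splicing reporter: luminescence rises when SMN2 exon 7 is included in transfected HEK293 cells. Compound exposure lasted 30-36 h at 37C, with 4.5 mM final sodium butyrate as control, followed by a ONE-Glo read.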
FLuc modulator: qHTS profiling assay for firefly luciferase inhibitor/activator using purifed enzyme and Km concentrations of substrates (counterscreen for miR-21 project) | Luciferin 4-monooxygenase (Photinus pyralis), P08659 | purified FLuc, Km substrates, luminescence inhibition | 360,000 tested, 6.9% active | Potency, µM (highest dose often 57.5 µM), for inactives: at the highest dose activity change, negative = inhibition, usual class: inhibitors;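 further: plate controls were vehicle for no effect and reference inhibitor for full effect; nearly all actives have a fitted effect of over 55% in size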
Target sequence (P08659 whole entry, looked up): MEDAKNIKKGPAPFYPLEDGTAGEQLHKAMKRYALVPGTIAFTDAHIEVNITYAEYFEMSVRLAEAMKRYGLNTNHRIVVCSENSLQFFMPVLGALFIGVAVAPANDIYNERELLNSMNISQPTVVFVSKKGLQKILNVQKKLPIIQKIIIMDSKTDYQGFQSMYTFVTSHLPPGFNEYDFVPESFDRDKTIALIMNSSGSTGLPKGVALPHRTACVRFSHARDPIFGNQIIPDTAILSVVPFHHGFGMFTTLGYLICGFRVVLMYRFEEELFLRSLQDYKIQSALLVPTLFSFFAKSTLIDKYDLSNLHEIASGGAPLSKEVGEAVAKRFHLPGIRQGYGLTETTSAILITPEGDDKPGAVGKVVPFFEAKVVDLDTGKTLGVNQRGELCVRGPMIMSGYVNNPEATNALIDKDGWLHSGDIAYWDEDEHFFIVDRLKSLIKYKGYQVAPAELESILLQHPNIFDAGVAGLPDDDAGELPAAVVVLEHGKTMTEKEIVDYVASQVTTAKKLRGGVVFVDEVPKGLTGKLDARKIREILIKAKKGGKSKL
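Purified P. pyralis luciferase, 10 nM final, with Km-level 10 uM D-luciferin and 10 uM ATP in 50 mM Tris acetate pH 7.5, 10 mM Mg acetate, 0.01% Tween-20, 0.05% BSA; 6-point qHTS titration about 60 µM downward; luminescence read.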
Numbers without * were called inactive; ? = inconclusive; . = not tested or not shown; [ ] = dose if it differs, or a comment. Compounds with a hit are over-represented: about 9.4% of the library has one in this group of screens. The call rests on the fitted dose curve; in most records, active means well fitted curve in the direction sought with a large enough effect; inconclusive means small, poorly fitted or top-dose-only effect, or another doubt; inactive means no such curve, though single readings can be large; an effect the other way counts as inactive or inconclusive. Potency means the concentration at half of the fitted maximal effect.

SMILES	ELG1 DNA repair	ELG1 genotox	NPC1 prom act	Rab9 promoter act	SMN2 splice enh	FLuc modulator
CN(C)S(=O)(=O)c1ccc(C(=O)NCCSc2ccc(Br)cc2)cc1	-17%	-4%	2%	-9%	-27%	0%
S=C(Nc1ccc(Oc2ccccc2)cc1)NC1CCCC1	20%	0%	2%	-6%	?	?
COCc1cc(C)[nH]c(=O)c1C(=O)NC12CC3CC(CC(C3)C1)C2	18µM*	-7%	-12%	-22%	.	-5%
COC(=O)c1cc(-c2ccccc2)sc1N	?	?	25%	26%	-34%	21µM*
O=C(c1cnn(-c2ccc(F)cc2)c1-n1cccc1)N1CCN(c2cccc(Cl)c2)CC1	.	.	.	.	.	-2%
CCOc1ccccc1NC(=O)c1cnn2c(C(F)F)cc(-c3ccccc3)nc12	.	.	.	.	3%	5%
CC1CCCCN1C(=O)COC(=O)c1ccc2ccccc2n1 (configuration not stated)	16%	1%	-8%	-4%	.	8.5µM*
Cc1ccc(-c2cc(C(=O)O)c3cc(Br)ccc3n2)s1	?	6%	?	22%	.	2.4µM*
COc1cccc(NC(=O)CSc2nnc3[nH]c(=O)cc(-c4ccccc4)n23)c1	.	.	.	.	.	1.2µM*
Cc1cccc(Cl)c1NC[C@H](O)CN1CCN(C)CC1	.	.	.	.	-7%[9.22 µM]	.
COc1cccc(-c2noc(C3CCCN(C(=O)c4ccccc4OC)C3)n2)c1 (configuration not stated)	?	10%	?	30%	.	21µM*
COc1ccc(S(=O)(=O)Nc2cc3c(cc2NCc2ccccc2)n(C)c(=O)n3C)cc1	.	.	.	.	10µM*	24µM*
Cc1ccc(NC(=O)c2ccc3c(c2)C(=O)N(Cc2cccnc2)C3=O)c(C)c1	9%	2%	-1%	-3%	-11%	1%
CCOc1ccc(/C=C/C(=O)CCC(=O)O)cc1	?	?	?	0.71µM*	.	1.1µM*
Cc1c(Cl)cccc1NC(=O)c1oc2ccc(S(=O)(=O)N3CCCCCC3)cc2c1C	.	.	.	.	.	-5%
Cc1ccc(CNC(=O)CCCCCNC(=O)N2CCn3c2nc2ccccc23)cc1	6%	0%	-2%	-1%	.	15µM*
COc1cccc(C(=O)NCC(=O)N/N=C/c2cccnc2)c1	10%	2%	-2%	0%	.	3%
COc1cc(SC)ccc1C(=O)Nc1cccc(C)n1	?	?	?	2µM*	11µM*	3.4µM*
CC1CN(S(=O)(=O)c2ccc(C(=O)Nc3ccc(S(=O)(=O)N4CCOCC4)cc3)cc2)CC(C)O1 (configuration not stated)	8.2µM*	-14%	-5%	-10%	.	1%
COc1ccccc1CNCCCCCCNCCCCCCCCNCCCCCCNCc1ccccc1OC	.	.	1%[46.1 µM]	11%[46.1 µM]	-35%	.
CCOCCCNC(=O)Cn1ncc2c([nH]c3ccccc32)c1=O	.	.	.	.	.	-2%
O=C(N/N=C/c1ccc(F)cc1)c1cccc(NC(=O)c2ccc(F)cc2)c1	-4%	-10%	23%	?	.	8.5µM*
CCCn1c2ccccc2c2cnn(CC(=O)Nc3ccccc3OC)c(=O)c21	.	.	.	.	.	-20%
CC(=O)N1N=C(c2ccc(C)cc2)CC1c1cn(-c2ccccc2)nc1-c1cccs1 (configuration not stated)	.	.	.	.	2%	-4%
O=C(Nc1ccccc1O)c1ccc(NS(=O)(=O)c2cccc3cccnc23)cc1	?	16µM*	3%	?	.	?
SMILES	ELG1 DNA repair	ELG1 genotox	NPC1 prom act	Rab9 promoter act	SMN2 splice enh	FLuc modulator
COc1ccc(C(=O)Nc2ccccc2C(=O)Nc2ccccn2)cc1	?	15%	?	?	.	6µM*
CC(CNC(=O)c1cnn(-c2ccc(F)cc2)c1-n1cccc1)c1ccccc1 (configuration not stated)	.	.	.	.	.	-14%
CCOc1ccc(/C=C2\SC(=S)N(CCC(=O)O)C2=O)cc1	?	0%	-11%	-31%	.	1.7µM*
Cc1ccc(NC(=O)COc2ccccc2C(N)=O)cc1S(=O)(=O)N1CCCCCC1	?	-3%	-22%	-26%	.	24µM*
Cc1ccc2c(c1)C(=NC1CCCCC1)c1cc3ccccc3nc1-2	?	?	11%	?	2.8µM*	15µM*
COc1ccc(OC)c(NC(=O)c2ccc3c(Cl)c4c(nc3c2)CCCC4)c1	.	.	.	.	12%	-19%
COc1cccc(C(=O)NCC(=O)N/N=C/c2ccc3c(c2)OCO3)c1	?	6%	3%	1%	.	24µM*
COc1ccc2cnn(CCOc3ccccc3)c(=O)c2c1OC	?	?	0.79µM*	0.56µM*	11µM*	4.8µM*
O=C(c1ccc(-c2ccccc2)cc1)c1ccccc1C(=O)N1CCOCC1	-4%	-4%	-2%	-1%	.	?
Cc1cc(Nc2cccc(C(F)(F)F)c2)nc2ccc(NC(=O)c3cccc(Cl)c3)cc12	.	.	.	.	.	2%
O=C(Nc1ccccc1Cl)c1ccccc1	?	?	19%	22%	-19%	-19%
CC(=O)Nc1ccc(NC(=O)CSc2nccn2Cc2ccco2)cc1	10%	10%	10%	27%	.	?
Cc1cc(NC(=O)Cc2ccccc2)no1	5%	2%	-3%	-5%	-22%	2%

From PubChem
